{"source": "PubChem BioAssay (NCI)", "note": "Where “and” joins values, the source holds several entries; their conditions need not be identical. Equal values may be shown once. This is part of a sample that, as a whole, favours compounds with a hit. Of some 83,000 tested, about 20% had one in any assay.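 Compound tested at a single concentration for 48 hours in 96-well plates; a percent growth value below 10 was scored as active.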 Values without a mark were called inactive. Calls of active or inactive are those of the source.", "data": [{"tested_on": "KM12 colon", "experiment": "NCI-60 one-dose screen, 48 h (100 = growth as untreated, 0 = no growth, -100 = all killed)", "conditions": "10 µM", "procedure": "(§1) Growth inhibition of the KM12 human tumor cell line is measured as a screen for anti-cancer activity. Cells are grown in 96 well plates and exposed to the test compound for 48 hours. Compounds are tested at a single concentration, which is 10^-5 M for most compounds. The reported endpoint is percent growth (GI% or GIPRCNT), where numbers from 0 - 100% represent growth inhibition, and numbers from -100% - 0 represent cell death. For example, a value of 40 represents 60% growth inhibition. A value of 0 means no net growth occurred over the course of the experiment. A value of -40 indicates 40% of cells at the beginning of the experiment died by the end of the experiment. A value of -100 means all cells are dead at the end of the experiment.\n(§2) NCI-60 Human Tumor Cell Lines Screen was performed using the standard one-dose NCI protocol, which is described in more detail at https://dtp.cancer.gov/discovery_development/nci-60/default.htm.\n(§3) Compounds with GIPRCNT values below 10 were considered active. Activity score was based on GIPRCNT using the following formula: […]\n(§4) Score is 0 for GIPRCNT values of 100 or above, 50 for GIPRCNT values of 0, and 100 for GIPRCNT values of -100.", "units": {"growth": "%"}, "values": [{"smiles": "CC(=O)/C=C/c1ccc(N(C)Cc2ccc(C(C)(C)C)cc2)cc1", "growth": 95.5}, {"smiles": "CC(=O)/C=C/c1ccc(N(CCO)Cc2ccc(C(C)(C)C)cc2)cc1", "growth": 81.2}, {"smiles": "COc1ccc(C(=O)/C=C/c2ccc(OCc3ccc(Cl)cc3)cc2)cc1OC", "growth": 90.7}, {"smiles": "O=C(/C=C/c1cccc(Oc2ccc(Cl)cc2)c1)c1ccccc1", "growth": 75.3}]}, {"tested_on": "KM12 colon", "experiment": "NCI-60 one-dose screen, 48 h (100 = growth as untreated, 0 = no growth, -100 = all killed)", "conditions": "10 µM unless noted", "procedure": "as §1, §2, §3, §4", "values": [{"smiles": "O=C1c2cccc3cccc(c23)C(=O)N1N1C(=O)c2cccc3c(N4CCNCC4)ccc(c23)C1=O", "growth": "82.2%"}, {"smiles": "CCN(CC)CCCN1C(=O)c2c(c(C)c3c(oc4cc(OC)ccc43)c2C)C1=O", "growth": "96.9%"}, {"smiles": "COC(=O)N/N=C/c1c[n+]([O-])c2ccccc2[n+]1[O-]", "growth": "103%"}, {"smiles": "COC(=O)c1c2c(c(C)[n+]([O-])c1C)C(=O)C(NCCN1CCOCC1)=CC2=O", "growth": "71.6%"}, {"smiles": "O=[N+]([O-])c1ccc(S(=O)Cc2ccccc2)c([N+](=O)[O-])c1", "note": "(stereo not given)", "growth": "77.1% and 101%"}, {"smiles": "COc1ccc(CCNC(=O)COc2cc3c(Nc4ccc(F)c(Cl)c4)ncnc3cc2OC)cc1OC", "growth": "96.9%"}, {"smiles": "COC(=O)[C@H]1Cc2c([nH]c3ccccc23)[C@@H](c2cccs2)N1", "growth": "100%"}, {"smiles": "COc1nc(=O)n(C2C=CC(=O)O2)cc1F", "note": "(stereo not given)", "growth": "103%"}, {"smiles": "CCN1CCN(C(=O)[C@]23CC[C@@H](C)[C@H](C)[C@@H]2C2=CC[C@@H]4[C@@]5(C)CCC(=O)C(C)(C)[C@@H]5CC[C@@]4(C)[C@]2(C)CC3)CC1", "growth": "6.9% (active)"}, {"smiles": "O=Nc1ccc(NO)c2ccccc12", "growth": "104% and 76.4%"}, {"smiles": "COc1cccc(NC(=O)c2sc3nc(C)c(C(O)c4ccccc4)cc3c2N)c1", "note": "(stereo not given)", "growth": "18%"}, {"smiles": "CCOC(=O)c1ccc(Nc2ncnc3c2cnn3-c2cccc(F)c2)cc1", "growth": "99.3%"}, {"smiles": "O=C1CCCCN1CCCCC#Cc1cccc(C#Cc2cccnc2)c1", "growth": "73.6%"}, {"smiles": "C/C=C(\\C)C(=O)N[C@H]1CC[C@]2(C)C3CC[C@@]4(C)C(CC[C@@H]4C(C)N(C)C)C3CCC2[C@H]1OC(C)=O", "note": "(stereo not given in full)", "growth": "-48.1% (active)"}, {"smiles": "CCNC(=O)Oc1ccc(/C(=C(/C)Cc2ccc(OC)cc2)c2ccc(OCCN(CC)CC)cc2)cc1", "growth": "62.2%"}, {"smiles": "COCCn1cc(-c2csc(-c3cn(C)c4ccc(F)cc34)n2)c2cccnc21", "growth": "40%"}, {"smiles": "N#Cc1cc(-c2ccnc(Nc3ccc(NC(=O)CCl)cc3)n2)ccc1N1CCCC1", "growth": "-11.6% (active)"}, {"smiles": "CN1CCN(CCCN2c3ccccc3Sc3ccc(Cl)cc32)CC1", "growth": "73.8% and 98.2%"}, {"smiles": "O/N=C(/c1ccccc1)c1ccc2c3c(cccc13)CC2", "growth": "86.4% and 78.4%"}, {"smiles": "CCOC(=O)c1cnn(CC(O)CC)c1NC(=O)NCc1ccccc1C(F)(F)F", "note": "(stereo not given)", "growth": "103%"}, {"smiles": "Cc1ccc(Cl)cc1N1CCN(C(=O)[C@@H]2C[C@@H]2c2ccc(F)cc2)CC1", "growth": "85.1%"}, {"smiles": "CCOC(=O)c1cc2c(n1Cc1cc(OC)cc(OC)c1Br)-c1nc(NC(C)=O)sc1CCC2", "growth": "67.6%"}, {"smiles": "Cn1ccnc1CN1CCSC(C(=O)Nc2ccccc2)C1", "note": "(stereo not given)", "growth": "97.7%"}, {"smiles": "N#C/C(=C\\c1ccccc1Cl)c1cc2ccccc2[nH]1", "growth": "82.6%"}, {"smiles": "CN1Cn2c(ccc2C(F)(F)F)C(=O)CS1(=O)=O", "growth": "110%"}, {"smiles": "CCOc1ccccc1NC(=O)c1cc2ccccc2cc1O", "growth": "33.6%"}, {"smiles": "COc1cc2nc3cc([N+](=O)[O-])ccc3c(NCCNCC(C)(C)O)c2cc1OC", "growth": "-7.24% (active)"}, {"smiles": "Clc1ccc(CNc2ccc3nc(CCC4CCCCC4)[nH]c3c2)cc1", "growth": "50.7%"}, {"smiles": "COc1ccc(Nc2ncnc3ccc(-c4cncc(NS(C)(=O)=O)c4)cc23)cc1Cl", "growth": "61%"}, {"smiles": "Cc1ccc(-c2nc3nc(-c4ccc(Br)cc4)nc(N4CCCNCC4)c3o2)cc1", "growth": "-90.9% (active)"}, {"smiles": "COc1ccc(S(=O)(=O)Nc2cc(Sc3cccc4cccnc34)c(O)c3ccccc23)cc1", "growth": "20.3%"}, {"smiles": "C#CCOCC1CN(C)C(=O)O1", "note": "(stereo not given)", "growth": "107%"}]}, {"tested_on": "KM12 colon", "experiment": "NCI-60 one-dose screen, 48 h (100 = growth as untreated, 0 = no growth, -100 = all killed)", "conditions": "100 µM", "procedure": "as §1, §2, §3, §4", "values": [{"smiles": "CC(=O)/C=C/c1ccc(N(C)Cc2ccc(C(C)(C)C)cc2)cc1", "growth": "-45.7% (active)"}, {"smiles": "CC(=O)/C=C/c1ccc(N(CCO)Cc2ccc(C(C)(C)C)cc2)cc1", "growth": "-78.2% (active)"}, {"smiles": "COc1ccc(C(=O)/C=C/c2ccc(OCc3ccc(Cl)cc3)cc2)cc1OC", "growth": "21.4%"}, {"smiles": "O=C(/C=C/c1cccc(Oc2ccc(Cl)cc2)c1)c1ccccc1", "growth": "-76.8% (active)"}]}]}
